Laboratory results taken from the supplement of paper PMC10105736.
Values without a mark were called inactive.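 The calls were made as follows: active = MAPPIT score above the 99th percentile of random reference set scores in the same batch; inactive = at or below it.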

What was measured:
Test in all cases: MAPPIT interaction score (arbitrary units); higher = stronger binary interaction signal, active = hit call of the paper
CG5883 = conditions: MAPPIT configuration: N-N; pair source set: RRS
CG6996 = conditions: MAPPIT configuration: N-N; pair source set: Finley_Y2H
Mcad = conditions: MAPPIT configuration: N-N; pair source set: Lit-BS-16
Treh = conditions: MAPPIT configuration: N-N; pair source set: Finley_Y2H
Unr = conditions: pair source set: Lit-BM-16
gcm = conditions: MAPPIT configuration: N-N; pair source set: Finley_Y2H
noi = conditions: MAPPIT configuration: N-N; pair source set: Finley_Y2H
prd = conditions: MAPPIT configuration: N-N; pair source set: Finley_Y2H
CG7044 = conditions: MAPPIT configuration: N-N; pair source set: Lit-BS-16
aspr = conditions: MAPPIT configuration: N-N; pair source set: Lit-BS-16
CG7137 = conditions: pair source set: Lit-BM-16
CG6712 = conditions: MAPPIT configuration: N-N; pair source set: DPIM
CG7548 = conditions: MAPPIT configuration: N-N
CG6664 = conditions: MAPPIT configuration: N-N; pair source set: DPIM
CG6933 = conditions: MAPPIT configuration: N-N; pair source set: Lit-BS-16
CG6683 = conditions: MAPPIT configuration: N-N; pair source set: Lit-BS-16
CG8654 = conditions: MAPPIT configuration: N-N; pair source set: DPIM
vih = conditions: MAPPIT configuration: N-N; pair source set: Curagen_low_conf
CG7407 = conditions: MAPPIT configuration: N-C; pair source set: screen_3
Dpm3 = conditions: MAPPIT configuration: N-C; pair source set: screen_4
CG7747 = conditions: MAPPIT configuration: N-N; pair source set: Finley_Y2H
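Also: HEK293T cells with Epo stimulation, STAT-responsive firefly luciferase reporter, fold induction versus unstimulated cells divided by the larger fold induction of two negative controls lacking either bait or prey.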

B1: mRpL39 (protein)
chain: MSAATKLHKTSWCALRQLQQYRTKANFSGSSASLAKRNDLFNQEQRRQRDAVGRIDKIEVRYLGLPEDVTLVMNGNISTPFNCAQHLSEGHCKRSALALIDGSVPWDMHRPLQESCTLQLLNFHVSEPHVVNKAFWRTCSFMLGAALNRAFKPEANLQLHSFPGPNIKSGSFVHDIVLQTQNWEPGKEEMRALSAEMVKLAAQDLRIERLDVQQDLAQEMFKDSKYKSEQLPSISQQTNGRVTLYRLGDHIDISRGPMVASTSFLGKCVISAAHKVAEEGPSGAFYRIQGVALPSGFQLNHVAFGVLEERSKKPSPARLPNEPFEEQQQLQLS
B1 gave an MAPPIT interaction score (CG5883) of -0.604.

B2: Sxl (protein)
chain: MYGNNNPGSNNNNGGYPPYGYNNKSSGGRGFGMSHSLPSGMSRYAFSPQDTEFSFPSSSSRRGYNDFPGCGGSGGNGGSANNLGGGNMCHLPPMASNNSLNNLCGLSLGSGGSDDLMNDPRASNTNLIVNYLPQDMTDRELYALFRAIGPINTCRIMRDYKTGYSFGYAFVDFTSEMDSQRAIKVLNGITVRNKRLKVSYARPGGESIKDTNLYVTNLPRTITDDQLDTIFGKYGSIVQKNILRDKLTGRPRGVAFVRYNKREEAQEAISALNNVIPEGGSQPLSVRLAEEHGKAKAAHFMSQMGVVPANVPPPPPQPPAHMAAAFNMMHRGRSIKSQQRFQNSHPYFDAKKFI
With B2 the MAPPIT interaction score (CG6996) was 0.192, the MAPPIT interaction score (Mcad) was 1.44 and the MAPPIT interaction score (Treh) was -0.289. It also gave an MAPPIT interaction score (Unr; MAPPIT configuration: N-C) of 3.02, an MAPPIT interaction score (Unr; MAPPIT configuration: N-N) of 2.17 and an MAPPIT interaction score (gcm) of -0.368. For the same binder, the MAPPIT interaction score (noi) was 4.3 (active) and the MAPPIT interaction score (prd) was -0.691.

B3: sala (protein)
chain: MKLLIALFALVTAVNAQNGFGQVGQGGYGGQGGFGGFGGIGGQAGFGGQIGFTGQGGVGGQVGIGQGGVHPGQGGFAGQGSPNQYQPGYGSPVGSGHFHGTNPVESGHFHENPHEYPEHHGDHHREHHEHHGHHEHHGHHRH
B3 gave an MAPPIT interaction score (CG7044) of 0.14 and an MAPPIT interaction score (aspr) of -0.194.

B4: grau (protein)
chain: MDICRLCLRGVSGAQMCLQIFDVDSGESKVAEVLRQHFWFEVLPNDEISKVICNVCWTQVSEFHQFYVSIQEAQVIYATTSKFKQDPEMVNTSWPEEVLMPADVLAVDNDVGAQINVNPLDELDLSQPMSPEDSKVGIKTERQSPDMELLFEDANNEQDEDYEDDEDDDTDDLIVTRSGRKRKRDVAKPAKTKRGTVSVGRKGKEKMVVKRGPPKRIFKMERLPPFCKEDEELIKRYIVMGCELCIFLAEDFDGIREHFKDKHPDERPYIKCCGRKLNKRCLIQEHARRHENPEYIKCKDCGKVFANSSVLRAHWLVHHVPDEECDFQCEDCGKRFSRRNLLELHKGSHVPVNERKFICPQCPKHNAFATEYHMQVHISMQHRKAANICHVCGKKIKDKAVFEKHVRLHFEESGPRIKCPRPDCESWLKDEDNLKQHLRRHNDEGKLFICSECGKSCKNSRALIGHKRYSHSNVIYTCEQCGKTFKKDISLKEHMAQHTGEPLYKCPFCPRTFNSNANMHSHKKKMHPVEWDIWRKTKTGSSQKVLPSAQVAQMFRDDADVAAIANDYSG
In the case of B4, the MAPPIT interaction score (CG7137; MAPPIT configuration: N-C) is reported as 3.33 and the MAPPIT interaction score (CG7137; MAPPIT configuration: N-N) is reported as 0.66.

B5: Vha55 (protein)
chain: MNAQQAQREHVLAVSRDFISQPRLTYKTVSGVNGPLVILDEVKFPKFAEIVQLRLADGTVRSGQVLEVSGSKAVVQVFEGTSGIDAKNTLCEFTGDILRTPVSEDMLGRVFNGSGKPIDKGPPILAEDFLDIQGQPINPWSRIYPEEMIQTGISAIDVMNSIARGQKIPIFSAAGLPHNEIAAQICRQAGLVKLPGKSVLDDHTDNFAIVFAAMGVNMETARFFKQDFEENGSMENVCLFLNLANDPTIERIITPRLALTAAEFLAYQCEKHVLVILTDMSSYAEALREVSAAREEVPGRRGFPGYMYTDLATIYERAGRVEGRNGSITQIPILTMPNDDITHPIPDLTGYITEGQIYVDRQLHNRQIYPPVNVLPSLSRLMKSAIGEGMTRKDHSDVSNQLYACYAIGKDVQAMKAVVGEEALTPDDLLYLEFLTKFEKNFISQGNYENRTVFESLDIGWQLLRIFPKEMLKRIPASILAEFYPRDSRH
B5 gave an MAPPIT interaction score (CG6712) of -0.225.

B6: sicily (protein)
chain: MRRLVRNWNCRLLFNAKSGQEIVSHAGIHQEAKTNAIPREKKVIEADKNGYGAKHCMSLVEKYDYENYLCTLLLPRELRRAAFALRAFNVEVSRSVSGHQIEPQIAKMRLKFWHDSIDKCFEPDSQRSYVEDQPVLRELKHTVGSRKLNKVYLRRLVTARERPPTHAFESIRELEEYTEQTFSSLLLLLLEVGGVRDLNADHAASHLGKAQGIATLLRSIPLAGRQQAPCIPLEVLVLHGVSQERIIRSKSDDKGVEDCIFDVASAANTHLKLARQLHDKVPPQVRKIFLSAVATDAYLERLRRANFLLTHKSCVGRDTLLPARLFWKSLLNRF
Work on B6 yielded an MAPPIT interaction score (CG7548; pair source set: Finley_Y2H) of -0.0114 and an MAPPIT interaction score (CG7548; pair source set: Lit-BS-16) of -0.0114.

B7: Cbp80 (protein)
chain: MSRRRAHDTEDEGYDHRRNKRRRVSENQEIEDRLESLILRVGERSTSSVESNLEGLVSVLEADLGTFRLKILRILSDCAVRMPEKCTVYTTLVGLLNAKNYKFGGEFVDHMVKTFKESLKMCRWDAARYSLRFLADLVNCHVISATSLLQLLDTMIDVSNEDTVPQVRRDWFVFAVLSTLPWVGRDLYEKKESALESLLLRIEVYLNKRSKKHHNALRVWSSDAPHPQEEYLDCLWAQIRKLRQDNWAEKHIPRPYLVFDSILCEALQHNLPTIVPPPHHDNFEYPMPWVVYRMFDYTDCPDGPNLPGAHSIERFLIEEHLHHIIETYHHERKDCAAQLLSFPYKHKIPLEYCIVEVVFAELFHMPTPRYLDICYGSILIELCKLQPATLPQVLAQATEILFMRIDSMNTSCFDRFVNWFSYHLSNFKFTWSWDEWDSCLLLDGEHPRPKFIQEVLQKCLRLSYHQRITEMMPTTYAKLIPLTPVPNYKYANEEAANLPGTTVAHQLVVAIRQKCTPEEVVNILKDIPNSGYSGEEMSDGSFNALKIDVFVQTLLNLGSKSFSHSFAAISKFHSVFRALAETEEAQICILHNIFELWSSHQQMMVVLIDKLLKLQIVDCSAVATWIFSKEMTGEFTKLYLWEILHLTIKKMNKHVIKLNTELSEAKEKLAKADSSSSDSEDDSSHKRKKPITHADKPSEEVVERMEEKLEAANVNQKRLFLIVFQRFIMILSEHLLRSDTDGRDPDTDWYRWTIGRLQQVFLMHHEQVQKYSSTLETLLFTSDLDTHILEVFQQFVALRA
With B7 the MAPPIT interaction score (CG6664) was -0.12.

B8: frj (protein)
chain: MSIDDVIYVICLLGCIGAGSYVKKIADEGQRKLVSTGLGVLVVVIVSGLHSLHCFVSLALGTAAVLLVHPSKGHLVTFAVMFGYLVFFRIFDFYFGIPGHTNMIQMILTLKVSGIAFEKTAAWKRLQAHDEQKKNDQRDVHQESPIEITDYDVELQSLSAAEILHYSFNYIGVLTGPYYRYRTYRDYFEMPFKTYAPTVEATLEKLKYAVFYCALYLATNYMWPLDYALSDEFFNDRSFVYRLLYVWPTFFTFRARIYTGLTLSECVCTMAGFGAYPDESDPNNGEGPRKRYQHLKRDADKHTYNFTTIVNTRVLEVERCWTFREGMKHWNVCVQYWLAVNVYKLFPSKKYRTGATLLCSAYWHGFRPGHYFCIMGAPFYVSLEDMWDKLVRKSATGTSRRVIDVIFWIFKWFAFSYLGEAFLLSSFGNIWRFYSSVYHIGYISWAAMTALGFYLTSQRKAAERRKKRAAEKAAGGDGIAAAIEKEKAQ
B8 gave an MAPPIT interaction score (CG6933) of 0.0283.

B9: Fer1HCH (protein)
chain: MVKLIASLLLLAVVAQAYGDFKCSLAVPEITKDWVDMKDACIKGMRNQIQEEINASYQYLAMGAYFSRDTVNRPGFAEHFFKAAKEEREHGSKLVEYLSMRGQLTEGVSDLINVPTVAKQEWTDGAAALSDALDLEIKVTKSIRKLIQTCENKPYNHYHLVDYLTGVYLEEQLHGQRELAGKLTTLKKMMDTNGELGEFLFDKTL
For B9, the MAPPIT interaction score (CG6683) was -0.52, the MAPPIT interaction score (CG8654) was 0.0556 and the MAPPIT interaction score (vih) was -0.155.

B10: Sras (protein)
chain: MKNLSETEAEVTMQENVVHESLPQIPVATSVSCCFVLAVLYVGSLYIWSTKHNRDHPTTVKRRFASVSMVMLAAPFFVYFFSSPELLSRVPFPKLLGLRLEGLWQAVVIPYSLTVLLFLGPIFVNMQNESVRSYFDLDYWRGSFGSIIWVRNHVIAPLSEEFVFRACMMPLILQSFSPLVAVFITPLFFGVAHLHHIAERLSLGVELSTALLIGLFQFIYTTLFGFYSAFLFARTGHVMAPILVHAFCNHMGLPDLQDLWQQDLWRRVVAIILYLAGFVGWMFLVPLATDPSIYDNTLYWNA
B10 showed an MAPPIT interaction score (CG7407) of -0.229 and an MAPPIT interaction score (Dpm3) of 0.0475.

B11: bora (protein)
chain: MYNDEVRTPQALKNRYITNVNGLKCRARRNSHSNSSNSSAASATPTNGGKENGKYSPQMSGNVCTPPPKRLHKVRNPFEGAMADRLHLPLIASPSLFRSRTPQLSSTQFEWNIDEVSQLKPADVEPHETQFHDSPDPEQESKAQLAISAFFKESLIVPSPVDCPLRKQRIILNCSEDNTPISNKSRRMRDCEVQTELTLPPILPKALEDALRPYFQPHLAGRLSGRSKSSGGPDIFNSSMRRKLFDLHNVIVLGEQDTAEPSRSMVGSSPQGKQTMFAGRLSDSASGESSFGCLSPIRNLCGLPPGTPDNGTCSGKRKLLMHELELPSPIAPSEHLSRRLVHSKVEISVTEQHDTLSERTALKFTPDRSSSPMGGGLEHSDCSINQRVRRLRVNSTRQVVIETGDQPLFEETEGEEEEAESEDDEEADAMQLSTVSFNCSSSNSDTPRGHKRHRSAQRKNLSQSFSANLEEEADQTQGGAGSIQPAEPPSVAMPQQGARIPLYRADSGFNETSSTTFAFSQDLPLDVSMACCSTPSTRS
B11 was tested, and the MAPPIT interaction score (CG7747) was 1.91.

B12: Inx7 (protein)
chain: MLNTFSSVRQYLKFDLTRVVIDNIVFKLHYRWTFVILLVATLLITSRQYIGEHIQCLSDGVVSPVINTFCFFTPTFTVVRDQNQTAYRPGSEPPGIGAFDPEKDTIKRHAYYQWVPFVLFFQALCFYIPHALWKSWEGGRIKALVFGLRMVGLTRYLKNDSLRIGKLNIPSMAEAEERVKDIRRTMIDRMRLNQSWGAHLVFAEVLNLINLLLQITWTNRFLGGQFLTLGPHALKNRWSDELSVLDLVFPKITKCKFHKFGDSGSIQMHDALCVMALNIMNEKIYIILWFWYAFLLIVTVLGLLWRILTLCFYRNVTFTRWSLYWAKPGQLDENELLAVIDKCNFSNWMFLFFLRSNLSEFLFKKVIYHLASEFPNPDHDNDVNAYREAPPTPAKNRYPELSGLDTIDSPLLHLRRNGSPSAGGAQGPSTSDMAKLPV
For B12, the MAPPIT interaction score (CG6933) was -0.387.
